# PubChem BioAssay (NCI)
# This is part of a sample that, as a whole, favours compounds with a hit. Of some 83,000 tested, about 20% had one in any assay.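 How to read the values: 0–100, growth inhibition (40 = 60% inhibited); 0, no net growth; -100 to 0, cell death (-40 = 40% of starting cells died; -100 = all dead).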 A number with no mark means an inactive call. Active and inactive are the calls of the source. How the source made its calls: active means growth percent below 10; inactive means the rest.
# Assays:
# Assay in all cases: NCI-60 one-dose screen, 48 h (100 = growth as untreated, 0 = no growth, -100 = all killed)
# Conditions in all cases: 10 µM unless noted
# HCT-15 colon = test system: HCT-15 colon
# HT29 colon = test system: HT29 colon
# SNB-75 CNS = test system: SNB-75 CNS
# SNB-19 CNS = test system: SNB-19 CNS
# U251 CNS = test system: U251 CNS
# PC-3 prostate = test system: PC-3 prostate
# SK-MEL-5 melanoma = test system: SK-MEL-5 melanoma
# UACC-62 melanoma = test system: UACC-62 melanoma
# LOX IMVI melanoma = test system: LOX IMVI melanoma
# SK-MEL-28 melanoma = test system: SK-MEL-28 melanoma
Compound,growth (HCT-15 colon),growth (HT29 colon),growth (SNB-75 CNS),growth (SNB-19 CNS),growth (U251 CNS),growth (PC-3 prostate),growth (SK-MEL-5 melanoma),growth (UACC-62 melanoma),growth (LOX IMVI melanoma),growth (SK-MEL-28 melanoma)
COc1ccc(C2CC(c3ccc(OC)cc3O)=NN2c2ccc(S(N)(=O)=O)cc2)cc1 (stereo not given),33.6%,33.7%,58.2%,59.5%,40.9%,15.5%,49%,38.1%,52.5%,56.1%
O=C(NCc1ccccc1)c1ccc2c(c1)NC(=O)[C@@H]1CCCN21,99.6%,103%,86.6%,94.6%,102%,103%,101%,93.7%,91.2%,103%
CCOC(=O)C1=C(C)n2nc(CC#N)c(C#N)c2NC1c1ccc(Cl)cc1 (stereo not given),97.1%,111%,86.1%,106%,107%,91.3%,98.3%,94.4%,94.7%,101%
C=C(C)[C@@H]1CC[C@]2(C(=O)O)CC[C@]3(C)[C@H](CC[C@@H]4[C@@]5(C)C[C@@H](CC#Cc6ccc(Cl)cc6)C(=O)C(C)(C)[C@@H]5CC[C@]43C)[C@@H]12,45.5%,30.1%,70%,54%,28.1%,25.9%,51.8%,-20.2% (active),59.6%,-23.1% (active)
CN1CCN(/C=C2\CC(C(=O)NCc3ccc(Cl)cc3Cl)NC2=O)CC1 (stereo not given),108%,99%,106%,100%,100%,90.9%,95.8%,96.6%,100%,110%
COc1cc2nc3c(=O)n(CCN(C)C)cnn3c(=O)c2cc1OC,103%,101%,76.4%,105%,107%,102%,98.7%,101%,97.9%,102%
Sc1cccc2cccnc12,30.1%,15.8%,52.8%,42.7%,23.2%,43.7%,-10.9% (active),-3.89% (active),7.92% (active),36.3%
Cc1cc(C)c(NC(=O)c2sc3nc4c(cc3c2N)CCCCCC4)c(C)c1,41.1%,19%,57.6%,49.1%,35.3%,47.9%,57.1%,34.5%,58.7%,75.2%
Cc1ccc(-c2nc(C#N)c(S(=O)(=O)N(C)CCO)o2)cc1,37.6%,28.1%,101%,86.5%,83.7%,99.8%,71.4%,62.4%,41.9%,82%
COc1cc(C2=NN(c3ccccc3)C(c3cccc(Nc4ccnc5cc(C(F)(F)F)ccc45)c3)C2)cc(OC)c1OC (stereo not given),78.1%,71%,106%,92.8%,95.5%,72.4%,89.8%,83.5%,81.9%,100%
CCN1CCN(Cc2ccc(NC(=O)c3cccc(C#Cc4cccc5[nH]nc(N)c45)c3)cc2C(F)(F)F)CC1,-70.7% (active),-83% (active),-60.8% (active),-83.6% (active),-95.6% (active),-80.3% (active),-97.2% (active),-77.1% (active),-100% (active),-82.9% (active)
O=C(NC[C@H](O)CN1CCc2ccccc2C1)c1cc(NC2COC2)ncn1,103%,86.9%,74%,99%,102%,107%,107%,91.8%,93.9%,88.3%
CCCn1cc(/C=N\N=C2\C(=O)Nc3ccc(C)cc32)c2ccccc21,23%,17.1%,85.6%,63.3%,40%,18%,49.1%,40.4%,4.42% (active),59.4%
C#CC[C@@H]1C[C@]2(C)[C@H]3CC[C@@H]4[C@H]5[C@H](C(=C)C)CC[C@]5(C(=O)O)CC[C@@]4(C)[C@]3(C)CC[C@H]2C(C)(C)[C@H]1O,32%,35.9%,-8.42% (active),56.8%,26.3%,4.77% (active),74.5%,72.2%,44.3%,92%
COCCOC(=O)COc1ccc(OC)cc1,98.1%,114%,91.8%,97.4%,102%,96.8%,93.8%,96.2%,102%,109%
C#Cc1ccccc1NC(=O)c1sc2nc3c(cc2c1N)CCCCC3,97.6%,81.3%,90.4%,109%,99%,97.7%,97.2%,95.2%,95.8%,111%
COc1cc(C2=NN(C=O)C(c3cccc(Nc4ccnc5cc(C(F)(F)F)ccc45)c3)C2)cc(OC)c1OC (stereo not given),49.2%,15.3%,77.7%,64.2%,55.8%,31.7%,43%,75.4%,43.1%,50.6%
Nc1ccc(C(=O)Nc2cccc(C(=O)Nc3ccc4c(O)c(N=Nc5ccc(N=Nc6ccc(S(=O)(=O)O)cc6)cc5)c(S(=O)(=O)O)cc4c3)c2)cc1,102%,97.6%,85.7%,107%,107%,98.2%,107%,98.6%,94.7%,99.7%
COC(=O)c1ccc2c(c1)n(Cc1ccc3ccccc3c1)c[n+]2Cc1ccc2ccccc2c1,98.6%,10.1%,60.1%,33.1%,32.9%,29.6%,4.24% (active),-15.9% (active),23.9%,21.6%
O=C(O)C(C(=O)O)c1cccc2ccccc12,104%,94.9%,99.3%,98.3%,99.5%,100%,103%,96.8%,97.4%,111%
C=C(C)[C@@H]1CCC=C2CC[C@]3(C)[C@H](CC[C@@H]4[C@@]5(C)CCCNC(C)(C)[C@@H]5CC[C@]43C)[C@H]21,-17.7% (active),3.02% (active),100%,15.3%,-73% (active),38.2%,81.9%,87.7%,-43.4% (active),96.7%
COc1cccc2c1-c1ccccc1C2=O,33.3%,17.5%,18.1%,29%,17.8%,28.1%,9.97% (active),33.3%,40.3%,47.9%
C/C(=N/Nc1nc2ccccc2n1C)c1ccccn1,25.3%,14.7%,28%,15.2%,0.141% (active),19.1%,-6.67% (active),-26.5% (active),-39.4% (active),27.6%
Cc1ccc(C2CC(c3ccc(Nc4nc(NCCO)nc(NCCO)n4)cc3)=NN2c2ccc(Cl)cc2)cc1 (stereo not given),47%,30.5%,28.5%,75.5%,36.3%,33.5%,74.8%,81.2%,40.9%,48.4%
CCO/C=N/S(=O)(=O)c1cc2c(cc1Cl)NC=NS2(=O)=O,107%,97.4%,106%,103%,95.4%,92.3%,102%,104%,98.4%,120%
COc1cc(NC(=O)Nc2cnc(Nc3ccc(N4CCOCC4)cc3)nc2Oc2ccc(C(F)(F)F)cc2)cc(OC)c1,103%,95.5%,84.4%,99.5%,97.3%,93.3%,101%,105%,95.6%,116%
